Source: PubChem
FLuc inh – inhibitors of firefly (Photinus pyralis) luciferase; P08659; Potency, µM (highest dose often 115 µM), actives largely listed as inhibitors; purified P. pyralis luciferase, luminescence, biochemical; hit rate 2.5% among 76,000; note: nearly all actives have a fitted effect of over 65% in size
Target sequence (P08659 whole entry, looked up): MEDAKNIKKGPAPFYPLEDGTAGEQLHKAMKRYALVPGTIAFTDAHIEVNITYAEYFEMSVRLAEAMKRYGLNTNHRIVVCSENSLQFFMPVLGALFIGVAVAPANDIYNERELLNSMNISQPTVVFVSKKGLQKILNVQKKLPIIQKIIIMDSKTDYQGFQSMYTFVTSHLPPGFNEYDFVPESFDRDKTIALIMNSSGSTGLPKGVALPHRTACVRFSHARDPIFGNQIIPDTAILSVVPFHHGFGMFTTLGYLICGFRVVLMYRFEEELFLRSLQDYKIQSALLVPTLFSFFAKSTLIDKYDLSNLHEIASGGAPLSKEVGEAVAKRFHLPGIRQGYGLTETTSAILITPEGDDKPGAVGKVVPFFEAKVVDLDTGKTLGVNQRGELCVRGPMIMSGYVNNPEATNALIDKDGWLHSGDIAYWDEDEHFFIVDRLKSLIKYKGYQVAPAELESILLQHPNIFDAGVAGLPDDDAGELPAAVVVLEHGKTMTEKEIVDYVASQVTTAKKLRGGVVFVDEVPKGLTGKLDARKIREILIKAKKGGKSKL
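Purified 10nM P. pyralis luciferase with 10uM D-luciferin and 10uM ATP in 50mM Tris acetate pH 7.5, 10mM Mg acetate, 0.01% Tween-20, 0.05% BSA. qHTS titration; luminescence read by CCD imager.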
HEK293 tox – cytotoxic compounds in HEK 293 cells; HEK 293 viability, ATP luminescence (CellTiter-Glo), 48-72 h; hit rate 6.6% among 94,000; AID 1345083; Potency, µM (top dose mostly 115 µM), for inactives: top-dose activity change, negative = cytotoxicity, hits mostly inhibitors; note: nearly all actives have a fitted effect of over 60% in size
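HEK 293 seeded at 250 cells/well receive compound via pintool. After 48 or 72 hr at 37 degree Celsius, 5% CO2 and 95% humidity, CellTiter-Glo is dispensed and luminescence read following 10 min at room temperature.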
hNpr1 antagonist – human Npr1 receptor antagonism. P16066. HEK293 hNpr1 GloSensor cGMP, ANP-stimulated luminescence. Potency, µM (titrated, usually from 46.3 µM), for the others: top-dose activity change, negative = inhibition, usual class: inhibitors. hit rate 1.6% among 76,000. AID 1347048; calls by dose curve; note: nearly all actives have a fitted effect of over 60% in size
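HEK293 cells stably expressing human Npr1 and cGMP GloSensor pGS-40F, loaded 2 h with 2% GloSensor reagent, given compound 30 min at room temperature. Luminescence read before and 20 min after 0.1 nM hNppA.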
NIH3T3 tox – NIH 3T3 cell cytotoxicity; NIH 3T3 viability, CellTiter-Glo ATP luminescence, 48-72 h; Potency, µM (top dose mostly 96.7 µM), for the others: at the top dose activity change, negative = cytotoxicity, most hits filed as inhibitors; hit rate 4.3% among 94,000; AID 1345082; note: nearly all actives have a fitted effect of over 55% in size
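Cytotoxicity was measured by CellTiter-Glo ATP luminescence after 48 or 72 h compound exposure at 37 °C. Mouse NIH 3T3 fibroblasts were seeded at 400 cells/well and dosed by 23 nL pin transfer.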
* = called active by the depositor; i = inactive; ? = inconclusive; . = no result given; [ ] = another dose, or the depositor's remark. Shown are actives, neighbours in structure and some others; about 11% of the full set was active somewhere. Unless noted, calls come from the whole dose curve; as a rule, active = well fitted curve in the direction sought with a large enough effect; inconclusive = small, poorly fitted or top-dose-only effect, or another doubt; inactive = no such curve, though single readings can be large; an effect the other way counts as inactive or inconclusive. % is set by controls: 0 for no effect and ±100 for the full control effect; potency is the fitted concentration of half-maximal effect.

SMILES	FLuc inh	HEK293 tox	hNpr1 antagonist	NIH3T3 tox
COc1ccccc1-c1cccc(CN2CCCC(C(=O)NCc3ccc(C(F)(F)F)cc3)C2)c1 (centres undefined)	.	18µM*	.	22µM*
CSc1ccccc1-c1ccc(N2CCN(C)CC2)nn1	16µM*	4%	-4%	i
CSc1ccc(NC(=O)c2cc3c(s2)CN(C2CC2)C3)cc1	?	?	11µM*	?
CCN1c2cc(C(=O)Nc3cccc(C(F)(F)F)c3)ccc2C(=O)N2CCCC21 (centres undefined)	i	?	-5%	35µM*
O=C(NCc1cccc(F)c1)C1CCN(c2nc3ncccc3o2)CC1	.	1%	.	-8%
COc1ccc(-c2noc([C@@H]3Cc4nc[nH]c4CN3C(=O)Nc3ccccc3)n2)cc1	32µM*	?	?	?
COC(=O)[C@@H]1Cc2c([nH]c3ccccc23)[C@H]2C[C@@H](NCCN(C)C)C[C@@H](c3cccc(Cl)c3)N21	?	6.3µM*	-14%	4.5µM*
Cc1cc(C)cc(-c2ccc(CN3CCCC3C(=O)Nc3ccccc3Cl)cc2)c1 (centres undefined)	.	-15%	.	-18%
CC(C)C(=O)N1CCC(CCOc2ccc(F)cc2)C1 (centres undefined)	i	?	3%	?
FC(F)(F)Oc1cccc(CN2CCNc3cc(Nc4cccnc4)ncc3C2)c1	?	?	-1%[70.6 µM]	?
COC(=O)c1ccc2nc(C[C@@H]3C[C@@H](C(C)C)[C@H](CNC(=O)CCCC(=O)O)C=C3C)[nH]c2c1	i	?	8%	-7%
COc1cccc(NC(=O)c2ccc3c(c2)N(C)C2CCCCN2C3=O)c1 (centres undefined)	?	?	0%	?
CS(=O)(=O)c1ccc(CN2C[C@@H](F)[C@@H](OCc3nc4ccc(F)cc4[nH]3)C2)cc1	i	-24%[172 µM]	?	-12%[138 µM]
CCc1cccc(NC(=O)c2ccc3c(c2)N(CC)C2CCCCCN2C3=O)c1 (centres undefined)	i	32µM*	2%	?
O=C1c2c(nc(COc3ccc4c(c3)OCO4)n2Cc2ccccc2)NCCN1Cc1ccccc1	i	45µM*	?	25µM*
Cc1cc(C)nc(N2CC3(COCC(=O)N(Cc4cccc(OC(F)(F)F)c4)C3)C2)n1	i	?	8%[70.6 µM]	-7%[138 µM]
COc1cc(NC(=O)Cn2c(N3CCN(c4ccccc4)CC3)nc(C)cc2=O)cc(OC)c1	i	?	-21%	?
O=C(C1CCCC1)N1CC2(CCN(Cc3c[nH]c4ccccc34)CC2)Cc2ccccc21	.	20µM*	.	13µM*
O=C(Nc1cccc2ccccc12)O[C@@H]1CO[C@H]2[C@@H]1OC[C@@H]2NS(=O)(=O)c1cccc2cccnc12	i	-20%	-3%	-30%
O=C(C1CCCN1C(=O)C1CCCC1)N1CCC(N2Cc3cccn3C2=O)CC1 (centres undefined)	.	i	.	-4%
COc1ccc(-c2ccc3ncc(Nc4cccc(Cl)c4)n3n2)cn1	i	45µM*	?	?
O=C1c2c(nc(COc3ccc4c(c3)OCO4)n2Cc2ccccc2)NCCN1Cc1cccc(Cl)c1	i	32µM*	?	22µM*
COc1ccc(-c2cc(N3CCCC(NC(=O)c4ccc(C(F)(F)F)cc4)C3)n[nH]2)cc1 (centres undefined)	i	?	-25%	45µM*
O=C(CN1Cc2nc(Nc3ccc(C(F)(F)F)cc3)ccc2OCC1=O)N1CCCC1	i	79µM*	-16%[70.6 µM]	50µM*
O=C(CN1C(=O)C(c2ccccc2)=NC12CCCC2)NCc1ccc(F)cc1	i	40µM*	-23%	?
COC(=O)CNC(=O)C1CCCN(Cc2cccc(-c3ccc(F)cc3F)c2)C1 (centres undefined)	.	-28%	.	?
CN1Cc2ccc(NCc3ccccc3)nc2C(C)(C(=O)Nc2ccccc2)C1 (centres undefined)	i	63µM*	-28%[70.6 µM]	45µM*
N[C@@H]1CCN(Cc2ccccc2OCc2ccc(Cl)cc2)C[C@H]1O	i	22µM*	0%	28µM*
COc1ccc(F)cc1-c1ccc(CN2CCC(NC(=O)c3cccnc3)C2)cc1 (centres undefined)	.	50µM*	.	?
COc1cccc(CNC(=O)C2CCc3nnc(C4CCN(C(C)=O)CC4)n32)c1 (centres undefined)	.	1%	.	-21%
